Drawing on the OligoGym collection, this text covers sensor-assay potency score (higher = more potent) for 40 sequences.
Note: reference of the scale not given here.

The target of the first test is NGDN. The test can be described thus: pooled miR-30 sensor sort-seq; sequence = guide strand. Conditions: shRNA.
With TTGCTCATCATATTGCTGGGAT, the sensor-assay potency score (higher = more potent) is 0.439.
The same measure, in the same setting: with TACAGCCATCACTTGCTCCTGG the figure was -0.0207; with TTCTAGACGCTTCTTCTCCCGC, -0.831.
Same read-out and setting: with TAATGTACTGGAACCAAGCGTG the figure was -0.00853; with TTGCTCGTTTTCGCCGTCCTTT, -1.03.
Same read-out and setting: with TTCGCCGTCCTTTCTCTCGCTT the figure was -0.269; with TTTTCTTCCGACCTTTCTGAGG, -1.13.
TTTCTGTAGGATAGGCACCAGC registered a sensor-assay potency score (higher = more potent) of -1.35.
In the case of ATATTTCTTAGACACTCCCTTC, the sensor-assay potency score (higher = more potent) was -0.888.
In turn, TAGGATTCTGATCCTCATCAAG returned a sensor-assay potency score (higher = more potent) of -1.32.
On the same count and under the same terms, with TTTCTCTCGCTTACTGACGCTC the figure was -0.845; with TGTCACTGCAGTCTTGATCAGC, -0.949.

For the next test, the target named is NHP2. The test is described as above. Conditions: shRNA.
TCTGCTTCTGCTTCACCGCTTT displayed a sensor-assay potency score (higher = more potent) of 0.228.
On the same count and under the same terms, with TTTGTAGAGCTTCCGCGTGAGG the figure was -1.63.
Same read-out and setting: with TTGACCAGCAGCTCCTGGTAGG the figure was -0.886.
Regarding TTTCTTGATGCATTTGTAGAGC, the sensor-assay potency score (higher = more potent) is -0.635.
Still for that read-out and setting: with TAGAGCTTCCGCGTGAGGCGGC the figure was -0.484; with TTCACCGCTTTCTTGATGCATT, -0.959.
Sequence TTCTGCTTCACCGCTTTCTTGA showed a sensor-assay potency score (higher = more potent) of -0.609.
On the same count and under the same terms, with TTGACCATTATCACACAGGTGG the figure was -0.273; with TAGACATAGGGCAAATTTCGGT, -0.754; with TTCTGAACCTCTTTCACCCCGC, -0.0214.
Same read-out and setting: with TTTCTGAACCTCTTTCACCCCG the figure was 0.283; with TGCATTTGTAGAGCTTCCGCGT, -0.805.

In the next test the target is NKIRAS2. The description is as above. Conditions: shRNA.
TCTCGATCATCTCCGAACCCAC displayed a sensor-assay potency score (higher = more potent) of -1.49.
Still for that read-out and setting: with TATAATAGGAACTCAGACCCAA the figure was -0.0468; with TTGCCAAGGACCACGATGGTGA, -0.541.
Sequence TTGTTCTTCCGGCTGAGGGGGA yielded a sensor-assay potency score (higher = more potent) of -0.774.
Same read-out and setting: with TTATTGTGTCCAACCAATGCAT the figure was -0.509; with TTTGTCAATCTCCTTCTTGAGC, -1.29.
Sequence TGCGTCTCGATCATCTCCGAAC came in with a sensor-assay potency score (higher = more potent) of -1.51.
The same measure, in the same setting: with TATTGTGTCCAACCAATGCATC the figure was -1.63.
Same read-out and setting: with TGTAAGTCACACTTGTTGCCAA the figure was 0.157; with TTGCGTCATCTTGCTGGCCAAG, -1.52.
On the same count and under the same terms, with TTGAGCAGCTCCACACGCTGAA the figure was -0.404; with AAAGACTCTCTGCTATCTGTGC, -0.545.

Another test has as its target NKPD1. The test is described as above. Conditions: shRNA.
With TTGAGCGCGCTGACGGCTCGGA, the sensor-assay potency score (higher = more potent) was -0.211.
On the same count and under the same terms, with TAGATCTCCAGGAAGCACAGGA the figure was 0.323; with TTGAGCAGGCTGCCGCTCGGGC, -0.937; with AAAAGGAACTGCACGTTCCTGC, -0.361.
